Values joined by “and” are separate entries in the source; they are usually repeats but may differ in a detail not shown here. Equal entries are not always repeated. Inconclusive results are not listed. Active and inactive are the calls of the source. Calls come from the whole dose curve.
Assay: Primary qHTS to identify inhibitors of SARS-CoV-2 cell entry (AID 1645846); note: nearly all actives have a fitted effect of over 45% in size
Details: SARS-CoV-2 pseudovirus cell entry assay, luminescence; activity change, negative = inhibition: at 57.1 µM (top of the series) unless noted; series mostly up to 57.1 µM
Outline: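 Using luciferase-reporting pseudoviruses carrying Wuhan-Hu-1 spike, the screen tracks entry into stably ACE2-expressing cells over 48 hr. Activity is expressed relative to spike particles versus particles lacking any fusion protein.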
Potency is the fitted concentration of half-maximal effect.

| SMILES | Potency | outcome | activity change, negative = inhibition |
| --- | --- | --- | --- |
| NCCCC(N)(C(=O)O)C(F)F (configuration not stated) | inactive | – | – |
| N#C/C(=C1\SCC(c2ccccc2Cl)S1)n1ccnc1 (configuration not stated) | – | inactive | – |
| Nc1nc(-c2nn(Cc3ccccc3F)c3ncccc23)nc(N)c1N1CCOCC1 | – | inactive [at 27.1 µM] | – |
| CCCCCCCc1ccc(CCc2cccc(O)c2C(=O)O)cc1 | – | – | -27.4% |
| COc1cc2nc(N3CCCN(C)CC3)nc(NC3CCN(Cc4ccccc4)CC3)c2cc1OC | 3.16 µM (active) | – | – |
| N#Cc1c(O)c2c(-c3ccc(-c4ccccc4O)cc3)csc2[nH]c1=O | – | – | 3.57% |
| Cc1ccc(C(=O)N(CCCN)[C@@H](c2nc3cc(Cl)ccc3c(=O)n2Cc2ccccc2)C(C)C)cc1 | – | – | -95.6% |
| O=C1[C@H](Cc2ccc(O)cc2)N2C(=O)CCN(C(=O)NCc3ccccc3)[C@H]2CN1Cc1cccc2ccccc12 | – | – | -93.3% |
| CCN1CCN(CC(=O)Nc2ccc(-c3cccc4c(=O)cc(N5CCOCC5)oc34)c3sc4ccccc4c23)CC1 | 5.62 µM (active) | – | – |
| O=C(Nc1ccc(F)c(C(F)(F)F)c1)Nc1nnc(-c2ccncc2)s1 | – | – | -21.1% |
| CN(C)CCCN=c1c2ccccc2n(C)c2[nH]c(=O)n(C)c(=O)c12 | 31.6 µM (active) | – | – |
| CCN(CC)c1ccc(C(=C2C=CC(=[N+](CC)CC)C=C2)c2cc(S(=O)(=O)O)ccc2S(=O)(=O)[O-])cc1 | – | inactive | – |
| CC(C)C[C@H](NC(=O)CNC(=O)c1cc(Cl)ccc1Cl)B(O)O | – | – | -97.2% and -98.8% |
| COc1cc(C)c(Sc2cnc(NC(=O)c3ccc(CNC(C)C(C)(C)C)cc3)s2)cc1C(=O)N1CCN(C(C)=O)CC1 (configuration not stated) | 12.6 µM (active) | – | – |
| CC(C)CC(=O)Nc1n[nH]c2c1CN(C(=O)C1CCN(C)CC1)C2(C)C | 5.62 µM (active) | – | – |
| COc1cc2nccc(Oc3ccc(NC(=O)Nc4cc(C)on4)c(Cl)c3)c2cc1OC | 14.1 µM (active) | – | – |
| O=C(O)c1ccc(O)c2ncc(N3CCOCC3)cc12 | 28.2 µM (active) | – | – |
| CC(=O)N[C@@H](CCC(N)=O)C(=O)O | – | – | -25.1% |
| CCN(CC)C(=O)c1ccc(C2=CC3(CCNCC3)Oc3cccc(O)c32)cc1 | – | – | -22.9% |

| SMILES | Potency | outcome | activity change, negative = inhibition |
| --- | --- | --- | --- |
| S=C(NCc1ccc2c(c1)OCO2)N1CCN(c2ncnc3c2oc2ccccc23)CC1 | 6.31 µM (active) | – | – |
| COc1ncc(-c2ccc3nccc(-c4ccnnc4)c3c2)cc1NS(=O)(=O)c1ccc(F)cc1F | 2.51 µM (active) | – | – |
| NC(=O)C1CCCc2c1[nH]c1ccc(Cl)cc21 (configuration not stated) | – | inactive | – |
| COc1cc2c(cc1O)CC[C@@H]1[C@@H]2CC[C@]2(C)[C@@H](O)CC[C@@H]12 | – | – | -26.7% |
| CC(=O)N[C@@H](Cc1ccc(O)cc1)C(=O)O | – | inactive | – |
| COc1cc2nc(-c3ccc(N4CCN(C)CC4)cc3)nc(NCCN3CCOCC3)c2cc1OC | – | – | -14.2% |
| COCCn1c2c([n+](Cc3cnccn3)c1C)C(=O)c1ccccc1C2=O | – | – | -98.5% |
| c1ccc2c(CCNc3ccc(Nc4ccncc4)cc3)c[nH]c2c1 | 8.91 µM (active) | – | – |
| Nc1nc(Nc2ccc(S(N)(=O)=O)cc2)nn1C(=O)c1c(F)cccc1F | 1 µM (active) | – | – |
| CCC(=O)N1CCN(c2ccc(-n3c(=O)ccc4cnc5ccc(-c6cnc7ccccc7c6)cc5c43)cc2C(F)(F)F)CC1 | – | – | -91.2% [at 27.1 µM] |
| O=c1cc(N2CCOCC2)oc2c(-c3cccc4c3sc3ccccc34)cccc12 | 7.94 µM (active) | – | – |
| CC[C@@H]1C(=O)N(C)c2cnc(Nc3ccc(C(=O)NC4CCN(C)CC4)cc3OC)nc2N1C1CCCC1 | – | – | -96.8% |
| COc1c(C)cnc(Cn2cnc3c(Cl)nc(N)nc32)c1C | – | – | -96.5% |
| CC(C)(C)OC(=O)Nc1ccc(-c2cc(C(=O)NCCCCCCC(=O)NO)no2)cc1 | – | – | -8.17% |
| CCOc1cc(C(=O)Nc2ccc(Cl)c(-c3nc4ccccc4[nH]3)c2)cc(OCC)c1OCC | 25.1 µM (active) | – | – |
| Cc1ccnc(NS(=O)(=O)c2ccc(NC(=O)Nc3ccc(S(=O)(=O)Nc4nccc(C)n4)cc3)cc2)n1 | – | – | -16.3% |
| O=c1cc(CN2CCOCC2)occ1OCCCCCSc1ccnc2cc(C(F)(F)F)ccc12 | 10 µM (active) | – | – |
| CN(NC(=O)CC(=O)NN(C)C(=S)c1ccccc1)C(=S)c1ccccc1 | – | – | -97.7% |
